ERAP1 HTS inh – human ERAP1 aminopeptidase inhibitors, primary screen, biochemical, single point, plate reader; recombinant ERAP1, Leu-AMC fluorescence, 60 min; inhibition, % at 10.7 µM; 340,000 compounds, 0.15% hits;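 active means mean replicate inhibition of at least 30%, or all replicates individually reaching that 30% level; inactive means mean below 30% and not every replicate reaching it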;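 further: 0% = neutral control wells and 100% = L-leucinethiol positive control wells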
Target sequence (Q9NZ08 whole entry, looked up): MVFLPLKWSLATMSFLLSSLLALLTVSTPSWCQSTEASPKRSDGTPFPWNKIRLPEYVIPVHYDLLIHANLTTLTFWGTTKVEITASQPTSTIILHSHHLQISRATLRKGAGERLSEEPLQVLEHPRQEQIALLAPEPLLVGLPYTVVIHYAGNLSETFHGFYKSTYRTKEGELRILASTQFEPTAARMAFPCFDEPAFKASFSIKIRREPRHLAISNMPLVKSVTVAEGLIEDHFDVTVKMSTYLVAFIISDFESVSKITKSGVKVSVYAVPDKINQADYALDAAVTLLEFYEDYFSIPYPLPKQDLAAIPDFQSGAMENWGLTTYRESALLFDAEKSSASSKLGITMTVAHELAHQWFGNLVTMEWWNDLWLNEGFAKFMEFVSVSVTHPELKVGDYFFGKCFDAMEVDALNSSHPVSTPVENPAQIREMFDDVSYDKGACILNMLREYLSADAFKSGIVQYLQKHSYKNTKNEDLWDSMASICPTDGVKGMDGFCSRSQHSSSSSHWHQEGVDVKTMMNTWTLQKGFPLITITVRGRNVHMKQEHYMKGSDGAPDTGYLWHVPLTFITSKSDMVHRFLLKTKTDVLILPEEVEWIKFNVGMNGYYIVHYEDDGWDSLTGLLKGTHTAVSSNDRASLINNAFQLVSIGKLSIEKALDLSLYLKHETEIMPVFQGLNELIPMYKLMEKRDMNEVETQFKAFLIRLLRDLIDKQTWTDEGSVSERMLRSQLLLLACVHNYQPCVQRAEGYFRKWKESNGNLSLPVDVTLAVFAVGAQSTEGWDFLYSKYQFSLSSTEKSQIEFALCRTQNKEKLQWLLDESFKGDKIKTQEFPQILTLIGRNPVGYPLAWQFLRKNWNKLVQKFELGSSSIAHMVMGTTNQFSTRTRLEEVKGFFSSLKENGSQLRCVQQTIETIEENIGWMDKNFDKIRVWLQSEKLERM
CaV13 ICDI inh – Disruptors of the CACNA1D IQ motif to Ca2+-dependent inactivation inhibitor domain association, primary screening, Förster resonance energy transfer in intact living …; inhibition, % at 12.3 µM; 340,000 compounds, 0.098% hits; AID 743397; HEK cells, CFP/YFP FRET ICDI-IQ, plate reader, 10 min; percent FRET-ratio fall versus neutral wells;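 active means mean replicate inhibition of at least 30% and at least 1% of replicates passing that level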;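 further: 0% = median of the neutral control wells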
Ecoli rRNA inh – reduced GFP signal of wild-type E. coli, primary screen, bacterial rRNA inhibitor project, GFP/RFP fluorescence, OD600, single point; E. coli WT GFP vs humanized-ribosome RFP mutants, 24 h; hits give low values; DMSO median 0, no signal -100; GFP signal change (wild-type ribosome), % (no concentration beside the values); 350,000 compounds, 1.6% hits; AID 720706, 2013;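 active means significant combined selectivity score with lowered wild-type GFP, culture density cut under 30%, mutant RFP and density less affected; inactive means any of these conditions unmet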
GSIS activator – GLuc luminescence reporter in INS-1E cells, primary screen for activators of glucose-dependent secretion of insulin; INS-1E GLuc reporter insulin secretion, 2-3 h; activation, % at 16.6 µM; 370,000 compounds, 0.61% hits; AID 743287, 2014;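 active means lowest replicate activation of at least 40%, so every replicate reaches that level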;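 further: 0% = median of neutral control wells and 100% = median of IBMX positive control wells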
PGC1a acetyl inh – inhibitors of PGC1a acetylation signal, primary screen, cell-based, U2OS, AlphaScreen, inhibitor mode. AlphaScreen anti-acetyl-lysine; with virally co-expressed GCN5 acetyltransferase. inhibition, % at 15.6 µM. 350,000 compounds, 0.17% hits. AID 651687, 2012;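 active means every replicate shows inhibition of at least 40%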;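 further: 0% = neutral control wells and 100% = positive control wells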
DENV2 CPE – inhibitors of DENV2 cytopathic effect, primary screen, cell-based, plate reader, single concentration. DENV2-infected cells, cytopathic effect rescue. CPE inhibition, % at 9.99 µM. 350,000 compounds, 1.7% hits; in the data active means CPE inhibition above about 20%, passing the limit was not always enough; tested in BHK-21 cells;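 further: 0% = median of neutral control wells and 100% = median of positive control wells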
* marks the source's active call; other numbers are inactive results; ? = inconclusive; · = no result shown; ! = repeats disagree. A selection: hits, their analogues and other compounds. The true share with any hit is near 3.2%.

SMILES	ERAP1 HTS inh	CaV13 ICDI inh	Ecoli rRNA inh	GSIS activator	PGC1a acetyl inh	DENV2 CPE
Cc1cc(C)cc(-n2cccc2/C=C2/C(=N)N3C(=NC2=O)SN=C3S(C)(=O)=O)c1	1	-12	-28*	11	6	-3
COCCNC(=O)c1cc2c(c(-c3cccc(-c4cccc(F)c4)c3)n1)[C@H](CCO)N(S(=O)C(C)(C)C)C2 (stereo not given in full)	0	·	-7	-8	-6	?
CC(C)C1Cc2[nH]c(=S)[nH]c(=O)c2C(c2ccc(F)cc2)O1 (stereo not given)	0	-2	·	·	3	32*
N=c1c2c(ncn1CCCO)Oc1c(ccc3ccccc13)C2c1ccccc1 (stereo not given)	-2	-5	-40*	1	·	-7
CCNC(=O)[C@H]1[C@H](CO)[C@H]2Cn3c(ccc(-c4ccc(OC)cc4)c3=O)[C@@H]1N2CC	-2	·	-1	11	·	79*
CCOC(=O)CSc1nnc(-c2cc(OC)c(OC)c(OC)c2)o1	21	3	1	-31	-4	2
CCC(=O)N1CC2(C1)[C@H](c1ccccc1)[C@@H](CO)N2C(=O)c1ccncc1	1	·	3	13	-1	23*
CC(=O)N(c1cccc(C)c1)S(=O)(=O)c1ccc(Cl)cc1	2	-7	1	-5	53*	1
Cc1ccc(S(=O)(=O)N[C@@H](CO)C(=O)N[C@@H](Cc2ccc(O)cc2)C(=O)O)cc1	-7	-12	4	8	9	-5
C=CCNc1cc(C)oc(=O)c1C(=O)CCC	-1	-7	-2	71*	-7	-7
Cc1ccccc1NNC(N)=S	-9	-3	10	·	-2	1
Cc1noc(C)c1S(=O)(=O)N(C)C[C@H]1Oc2ccc(NC(=O)CCN3CCOCC3)cc2CC(=O)N([C@H](C)CO)C[C@@H]1C	0	·	2	1	-4	-3
CO[C@H]1CN(C)C(=O)c2ccc(NS(=O)(=O)c3cn(C)cn3)cc2OC[C@@H](C)NC[C@@H]1C	-12	·	4	-1	-3	18
O=C(C[C@H]1C[C@@H]2c3cc(NS(=O)(=O)c4ccc(F)cc4)ccc3O[C@@H]2[C@H](CO)O1)N1CCc2ccccc2C1	-6	·	-10	-24	-1	-3
O=C(C[C@H]1CC[C@@H]2[C@H](COC[C@@H](O)CN2C(=O)Nc2cc(Cl)cc(Cl)c2)O1)NCC1CCCCC1	0	·	-4	-12	5	?
O=C(NCC1CCCO1)c1ccccc1OCc1ccc(Cl)cc1 (stereo not given)	3	-5	-17	-6	-8	65*
CC(=O)Nc1ccc2c(c1)CC(=O)N(C)C[C@H](C)[C@H](CN(C)C(=O)OC(C)(C)C)O2	·	·	0	2	·	·
O=C(C[C@H]1CC[C@@H]2[C@H](COC[C@@H](O)CN2Cc2ccccc2)O1)NCCCN1CCOCC1	-1	·	1	13	6	9
O=C(C1CCC1)N1CC(=O)N2[C@H](CO)[C@H](c3ccc(-c4ccccc4F)cc3)[C@@H]2C1	1	·	1	-6	-7	-4
O=C(c1ccccc1Br)N1CCN(Cc2ccc3c(c2)OCO3)CC1	2	-2	-5	-3	20	50*
COc1ccc(OC)c(NC(=O)c2ccc(OCC(=O)N3CCOCC3)c(OC)c2)c1	-4	-6	3	13	15	?
CCS(=O)(=O)Nc1ccc2c(c1)C(=O)N(C)[C@@H]1CC[C@H](CC(=O)NC3CCCCC3)O[C@H]1CO2	3	·	3	2	2	76*
CCCNC(=O)NC[C@@H]1[C@H](c2ccc(C3=CCCCC3)cc2)[C@@H](CO)N1C(C)=O	-2	·	-7	-10	-6	-8
Cc1cc(=O)oc2c(CN3CCCC3)c(O)c(Cl)cc12	115*	-4	2	8	4	-5
COCC(=O)Nc1ccc2c(c1)OC[C@H](C)NC[C@@H](C)[C@@H](OC)CN(C)C2=O	-2	·	0	10	·	24*
Cc1ccc(NC(=O)CN2CCC(NC(=O)c3cccc(F)c3)CC2)cc1C	-1	-5	-2	-19	6	34*

Screening results from PubChem BioAssay.
